{
  "source": "PubChem BioAssay (Tox21)",
  "note": "Records with an inconclusive call do not appear. A structure can be active in one record and inactive in another. The source made the active and inactive calls. Calls follow the shape of the dose curve; as a rule, active = well fitted activation curve with a large enough effect in the repeat runs; inconclusive = weak or mixed curves; inactive = flat fitted curve, though single readings scatter. % is scaled to controls: 0 for no effect and ±100 for the full control effect; potency is read from the fitted curve at half-maximal effect.",
  "data": [
    {"test": "A CellTox Green Cytotoxicity Assay to monitor cytotoxicity in HEK293 cells - 8 hour (AID 1224884); also: nearly all actives have a fitted effect of over 35% in size", "settings": "CellTox Green fluorescence; series mostly up to 76.8 µM; cytotoxicity increase: at the top concentration", "description": "National Center for Advancing Translational Sciences [NCATS]\nNIH Chemical Genomics Center [NCGC]\nU.S. Environmental Protection Agency [EPA]\nNational Institutes of Environmental Health Sciences [NIEHS]\nNational Toxicology Program [NTP]\nCell-based models are critical for drug discovery. Determining the natural cytotoxic effects resulting from test compounds is an essential research activity. A CellTox Green Cytotoxicity Assay to monitor cytotoxicity in real time of continues cell culture during 40 hours of the compound treatment was used to screen Tox21 10K library compounds in Hek293 cells. CellTox Green Cytotoxicity Assay is a nonlytic, homogeneous, biofluorescent method to measure cytotoxicity in cell culture after experimental manipulation. The assay system uses a proprietary asymmetric cyanine dye that is excluded from viable cells but preferentially stains the dead cell's DNA. […] Viable cells produce no appreciable increases in fluorescence. Therefore, the fluorescence signal produced by the binding interaction with dead cell DNA is proportional to cytotoxicity.\nThe mixture of Hek293 cell suspension and reagents were dispensed at 600cells/6 ul/well in 1536-well tissue culture treated black solid bottom plates using a Multidrop dispenser. After the assay plates were incubated at a 37 C/5% CO2 incubator for 5 hours, 23 nL of compounds dissolved in DMSO, positive and negative controls was transferred to the assay plate by a pintool work station. The plates were incubated at 37 C for 40 hours. The fluorescence intensity were measured at 0h, 8h, 16h, 24h, 32h and 40h time points using ViewLux plate reader during compound treatment.", "values": [
      {"smiles": "O=C1CC2(CCCC2)CC(=O)N1CCCCN1CCN(c2ncccn2)CC1", "Potency": "inactive"},
      {"smiles": "COc1ccc(Cc2cnc(N)nc2N)cc1OC", "cytotoxicity increase": "-4.08% [at 35.3 µM] (inactive)"},
      {"smiles": "CCCCCC(=O)O[C@]1(C(C)=O)CC[C@H]2[C@@H]3CCC4=CC(=O)CC[C@]4(C)[C@H]3CC[C@@]21C", "Potency": "inactive"},
      {"smiles": "CCCCCCC(O)CCCCCCCCCCC(=O)O", "note": "(stereo not given)", "Potency": "inactive"},
      {"smiles": "CC(=O)C1=C(C)[C@@H]2C[C@@]3(C1)[C@H](C)CC[C@H]3C2(C)C", "Potency": "inactive"},
      {"smiles": "CC(C)CCOC(=O)c1ccc(N(C)C)cc1", "cytotoxicity increase": "-3.07% [at 35.3 µM] (inactive)"},
      {"smiles": "CCCC(=O)c1ccccc1", "cytotoxicity increase": "-0.849% (inactive)"},
      {"smiles": "Nc1cc(Cl)c(-c2cc(Cl)c(N)cc2Cl)cc1Cl", "cytotoxicity increase": "18.1% (inactive)"},
      {"smiles": "CC1COC(=O)O1", "note": "(stereo not given)", "Potency": "inactive"},
      {"smiles": "CC(C)(C)NCC(O)COc1ccccc1OCC1CCCO1", "note": "(stereo not given)", "cytotoxicity increase": "14.3% [at 35.3 µM] (inactive)"},
      {"smiles": "CC(C)(C)NCC(O)c1cc(O)cc(O)c1", "note": "(stereo not given)", "cytotoxicity increase": "2% [at 35.3 µM] (inactive)"},
      {"smiles": "Clc1ccc2c(c1)C(N1CCNCC1)=Nc1ccccc1O2", "cytotoxicity increase": "10.7% [at 35.3 µM] (inactive)"},
      {"smiles": "CNCCC(Oc1ccc(C(F)(F)F)cc1)c1ccccc1", "note": "(stereo not given)", "Potency": "26.8 µM (active)"},
      {"smiles": "Cc1ccnc2c1NC(=O)c1cccnc1N2C1CC1", "Potency": "inactive"},
      {"smiles": "CCCCC(CC)COC(=O)CC(C(=O)OCC(CC)CCCC)S(=O)(=O)O", "note": "(stereo not given)", "Potency": "13.8 µM (active)"},
      {"smiles": "c1ccc2c(c1)CCCC2C1=NCCN1", "note": "(stereo not given)", "cytotoxicity increase": "5.07% [at 35.3 µM] (inactive)"},
      {"smiles": "CCCCC/C=C/CC1CC(=O)OC1=O", "note": "(stereo not given)", "cytotoxicity increase": "-6.18% (inactive)"},
      {"smiles": "O=C(O)CCc1ccccc1", "cytotoxicity increase": "-9.2% (inactive)"},
      {"smiles": "CO[Si](OC)(OC)c1ccccc1", "cytotoxicity increase": "-7.74% (inactive)"},
      {"smiles": "c1ccc2n[nH]nc2c1", "Potency": "9.5 µM (active) and inactive"},
      {"smiles": "Oc1ccc(Cl)cc1Cc1cc(Cl)ccc1O", "Potency": "inactive"},
      {"smiles": "CC(C)C(=O)c1c(C(C)C)nn2ccccc12", "cytotoxicity increase": "-1.46% [at 35.3 µM] (inactive)"},
      {"smiles": "C[N+]1([O-])CCOCC1", "cytotoxicity increase": "-10.8% (inactive)"},
      {"smiles": "Cc1c(O)cccc1C(=O)N[C@@H](CSc1ccccc1)[C@H](O)CN1C[C@H]2CCCC[C@H]2C[C@H]1C(=O)NC(C)(C)C", "Potency": "inactive"},
      {"smiles": "CC(C)(C)c1ccc(O)c(C(C)(C)C)c1", "Potency": "43.5 µM (active)"},
      {"smiles": "C=CC(=O)OCCCCCCOC(=O)C=C", "Potency": "inactive"},
      {"smiles": "C=CS(=O)(=O)O", "cytotoxicity increase": "10.7% (inactive)"},
      {"smiles": "CC(C)(C)NC(=O)[C@@H]1CN(Cc2cccnc2)CCN1C[C@@H](O)C[C@@H](Cc1ccccc1)C(=O)N[C@H]1c2ccccc2C[C@H]1O", "Potency": "inactive"},
      {"smiles": "O", "Potency": "inactive"},
      {"smiles": "CCn1c2ccccc2c2cc(N)ccc21", "Potency": "inactive"},
      {"smiles": "CCOC(=O)C(C)C(C)=O", "note": "(stereo not given)", "cytotoxicity increase": "-0.605% (inactive)"},
      {"smiles": "NCCO", "Potency": "inactive"},
      {"smiles": "CC(C)CCOCc1ccccc1", "cytotoxicity increase": "13.3% (inactive)"},
      {"smiles": "CCC(C)(C)C(=O)O[C@H]1C[C@@H](C)C=C2C=C[C@H](C)[C@H](CC[C@@H]3C[C@@H](O)CC(=O)O3)[C@H]21", "cytotoxicity increase": "-6.71% (inactive)"},
      {"smiles": "C=C(C)C1CC=C(C)C(OC(C)=O)C1", "note": "(stereo not given)", "cytotoxicity increase": "-7.82% (inactive)"},
      {"smiles": "O=S(=O)(O)c1ccc2nc(-c3ccccc3)[nH]c2c1", "Potency": "inactive"},
      {"smiles": "C=CC(=O)OCCCCCCCC", "cytotoxicity increase": "-10.6% (inactive)"},
      {"smiles": "CC(=O)CC(C)=O", "cytotoxicity increase": "-0.355% (inactive)"},
      {"smiles": "O=c1n(CC2CO2)c(=O)n(CC2CO2)c(=O)n1CC1CO1", "note": "(stereo not given)", "Potency": "inactive"},
      {"smiles": "CC(C)(C)c1cc(C(C)(C)C)c(O)c(C(C)(C)C)c1", "cytotoxicity increase": "25.2% (inactive)"}
    ]}
  ]
}
